IMPase cell inh – membrane-permeable compound that blocks inositol monophosphatase | inhibition (IP1 accumulation), % at 46.1 µM | 120,000 tested, under 10 active | CHO-M1 cells, IP1 accumulation, HTRF TR-FRET ratio | AID 901 | P97697; active means well fitted curve in the direction sought with a large enough effect in the signal ratio, not every such curve was filed as active; inconclusive means small, poorly fitted or top-dose-only effect, or a change in a side signal; inactive means no such curve, though single readings can be large or run the other way; the % refers to the signal ratio;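 further: cells stimulated with carbachol in lithium chloride buffer; higher means more IMPase inhibition seen as more IP1 and lower FRET ratio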
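CHO-M1, 2000 cells/well, cultured 16–30 h; cpd up to 46 uM; carbachol (50 uM solution, stimulation buffer w/ 50 mM LiCl, pH 7.4), 30 min 37C; IP-One TR-FRET, 10 min RT; Ex 320/Em 665, 620; Hill-fit AC50.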
IMPase Li cell – membrane-permeable IMPase blocker, potentiated with lithium; CHO-M1 cells, IP1 TR-FRET (IP-One), carbachol + lithium; Potency, µM (highest dose often 59.4 µM), usual class: inhibitors; 0.35% of 210,000 active; AID 1457;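 further: IP1 builds up when IMPase is blocked and the TR-FRET signal falls; nearly all actives have a fitted effect of over 50% in size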
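CHO cells stably expressing M1 receptor (2000/well, cultured 16–30 h) treated 30 min at 37C with compound plus low lithium. Cytosolic IP1 by TR-FRET (665/620 ratio and 620 channel) after 10 min lysis; AC50 by Hill fit.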
ALDH1A1 inh – blocks purified human ALDH1A1 activity; Potency, µM (top dose mostly 75.3 µM), most hits filed as inhibitors; Purified ALDH1A1, NADH fluorescence, propionaldehyde substrate; AID 1030; P00352; 7.3% of 220,000 active; active means well fitted inhibition curve with a large enough effect, not every such curve was filed as active; inconclusive means small, poorly fitted or top-dose-only effect, or another doubt; inactive means no such curve, though single readings can be large or run the other way
NPSR antag – blocks cAMP signaling of the human neuropeptide S receptor | Q6W5P4 | CHO-NPSR cells, cAMP TR-FRET, antagonist mode | Potency, µM (titrated, usually from 38.3 µM), most hits filed as inhibitors | 1% of 220,000 active | AID 1461; further: nearly all actives have a fitted effect of over 50% in size
Target sequence (Q6W5P4 whole entry, looked up): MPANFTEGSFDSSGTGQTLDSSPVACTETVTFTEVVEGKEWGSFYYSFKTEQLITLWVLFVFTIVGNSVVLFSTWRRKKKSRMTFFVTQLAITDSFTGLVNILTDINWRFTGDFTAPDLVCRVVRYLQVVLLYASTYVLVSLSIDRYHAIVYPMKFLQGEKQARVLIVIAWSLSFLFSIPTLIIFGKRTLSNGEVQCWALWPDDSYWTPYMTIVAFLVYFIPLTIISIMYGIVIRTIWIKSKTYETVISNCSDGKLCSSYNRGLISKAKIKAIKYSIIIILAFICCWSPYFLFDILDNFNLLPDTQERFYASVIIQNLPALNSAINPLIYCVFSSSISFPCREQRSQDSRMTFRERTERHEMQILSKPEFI
HPGD inh – blocks human HPGD enzyme activity | P15428 | purified HPGD, NADH fluorescence kinetic, PGE2 substrate | Potency, µM, most hits filed as inhibitors | 4.3% of 150,000 active; active means well fitted inhibition curve with a large enough effect, not every such curve was filed as active; inconclusive means small, poorly fitted or top-dose-only effect, or another doubt; inactive means no such curve, though single readings can be large or run the other way
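20 nM HPGD preincubated 15 min at room temperature with compound in 50 mM Tris-HCl pH 8, 0.01% Tween 20. Started with 1 mM NAD+ and 30 uM prostaglandin E2; NADH fluorescence (360/450 nm) read 5 times over 30-s intervals, last minus first.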
ALOX12 inhib – blocks human 12-lipoxygenase activity; purified 12-hLO, xylenol orange hydroperoxide absorbance; Potency, µM (series often up to 57.1 µM), actives largely listed as inhibitors; 0.12% of 150,000 active; further: nearly all actives have a fitted effect of over 55% in size
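Hydroperoxide output read as Fe(III)-xylenol orange absorbance, 573-to-405 nm ratio, after 30 min reaction with 40 uM arachidonic acid. Enzyme: 150 nM purified human 12hLO, 15 min compound preincubation; 25 mM Hepes pH 7.0, room temperature.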
Large screens that a line does not name were inactive. Most compounds without a hit are left out; they make up all but 8.9% or so of the library. Unless noted, the call rests on the fitted dose curve; in most records, active means well fitted curve in the direction sought with a large enough effect; inconclusive means small, poorly fitted or top-dose-only effect, or another doubt; inactive means no such curve, though single readings can be large; an effect the other way counts as inactive or inconclusive.

COc1cccc(C(=O)NNC(=O)CCc2ccccc2)c1	none (no result: IMPase cell inh, HPGD inh, ALOX12 inhib)
O=c1ccn(CCc2c[nH]c3ccccc23)c2c1CCCC2	ALDH1A1 inh 14.1µM (no result: IMPase cell inh, HPGD inh, ALOX12 inhib)
Cc1cc(C)n(C(=O)CCC2COc3ccccc3O2)n1 (centres undefined)	none
CCOc1ccccc1C(=O)NC1CC2CCCC(C1)N2Cc1nnnn1Cc1ccco1 (centres undefined)	ALDH1A1 inh 1µM
COCC(=O)N1CCC2(CC1)CN(C(=O)Nc1cccc(F)c1)C2	none (no result: IMPase cell inh, NPSR antag)
Cc1cc(C)cc(NC(=O)CSc2ccc(-c3ccco3)nn2)c1	ALDH1A1 inh 7.1µM, HPGD inh inconclusive
COc1ccc(/C=C2\SC(=O)N(CCNC(=O)Cc3coc4cc(OC)ccc34)C2=O)cc1	none (no result: IMPase cell inh)
Cc1ccc(SCc2[nH]nc3c2C2(CCSCC2)C(C#N)=C(N)O3)cc1	ALDH1A1 inh 10µM
O=C1c2ccc(O)c(O)c2C(=O)c2c(O)ccc(O)c21	ALDH1A1 inh inconclusive, HPGD inh 11µM (no result: IMPase cell inh, NPSR antag)
O=C(c1cc(-c2cccs2)on1)N1CCOCC1	none
Cc1nc2ncnn2c(N2CCN(C(=O)c3cccc(F)c3)CC2)c1C	ALDH1A1 inh inconclusive
O=C(NCCN1CCN(c2ccccc2)CC1)c1ccc2c(c1)[nH]c(=S)n1c3ccccc3nc21	IMPase Li cell 10µM, ALDH1A1 inh inconclusive (no result: IMPase cell inh, HPGD inh, ALOX12 inhib)
COc1ccc(C(=O)Sc2ccc(Cl)cc2)cc1OC	none
C=CCOc1ccc(C2CC(C)=NN2c2ccccc2)cc1 (centres undefined)	none (no result: IMPase cell inh)
Nc1ncnc2c1cnn2-c1ccccc1	ALDH1A1 inh inconclusive
Cc1cc(C)c(OCCCCN(C)C)c(Br)c1	ALDH1A1 inh 22µM (no result: IMPase cell inh, HPGD inh, ALOX12 inhib)
O=C(CSc1nnnn1C1CCCCC1)Nc1ccc2c(c1)OCO2	ALDH1A1 inh 7.9µM
CCCOc1ccc(-c2cn3ccccc3n2)cc1[N+](=O)[O-]	none (no result: IMPase cell inh)
COC(=O)[C@@H]1[C@@H](C)N(Cc2ccccc2)C(=O)N[C@H]1c1cccc(C(F)(F)F)c1	none (no result: IMPase cell inh)
COc1ccc(C(=O)/C=C/Nc2ccc(S(=O)(=O)Nc3cccc(C(C)=O)c3)cc2)cc1	ALDH1A1 inh inconclusive, HPGD inh inconclusive
Nc1ccccc1CCCC(=O)O	none (no result: IMPase cell inh, NPSR antag)
COc1ccccc1CNC(=O)C1CCC1	HPGD inh 14µM (no result: IMPase cell inh)
Cc1ccc(N(Cc2cc(=O)[nH]c3ccccc23)C(=O)c2ccco2)cc1	ALDH1A1 inh inconclusive
FC(F)(F)c1nnc2sc(-c3ccncc3)nn12	none
Cc1ccccc1Nc1scc(-c2ccc(Cl)cc2)[n+]1-c1ccccc1C	ALDH1A1 inh inconclusive, NPSR antag 7.9µM (no result: IMPase cell inh, HPGD inh, ALOX12 inhib)
Cc1nn(C)cc1CN(C)C(=O)c1nn2c(c1Cl)NC(c1cccs1)CC2C(F)(F)F (centres undefined)	none
O=C(CCn1nnc(-c2cccs2)n1)N1CCc2ccccc2C1	ALDH1A1 inh 28µM, HPGD inh 16µM
COc1ccc(/C(C)=N/NC(=S)NCCc2ccccc2)cc1	none (no result: IMPase cell inh, HPGD inh, ALOX12 inhib)
CC(Sc1nc(C(C)(C)C)cc(-c2ccccc2)c1C#N)C(=O)Nc1ccccc1 (centres undefined)	ALDH1A1 inh 25µM, HPGD inh 16µM (no result: IMPase cell inh)
O=C1NN=C(CSc2n[nH]c(=S)s2)CS1	ALDH1A1 inh 3.5µM (no result: IMPase cell inh, HPGD inh, ALOX12 inhib)
Cc1c(CCOC(=O)CC23CC4CC(CC(C4)C2)C3)sc[n+]1CC(=O)c1ccc(Br)cc1	NPSR antag 10µM
COc1ccc(C(=O)/C=C/Nc2ccc([N+](=O)[O-])cc2)cc1	ALDH1A1 inh 39.8µM (no result: IMPase cell inh)
c1cncc(-c2nn3cnnc3s2)c1	none
CCN(c1ccc(NC(=O)COC(=O)/C=C/c2cccs2)cc1)C(C)C	ALDH1A1 inh 0.13µM (no result: IMPase cell inh, HPGD inh, ALOX12 inhib)
Cc1ccc(CC2S/C(=N/c3ccccn3)NC2=O)cc1 (centres undefined)	IMPase Li cell inconclusive
COC(=O)c1cc(=O)nc2sc(-c3ccccc3)nn12	ALDH1A1 inh inconclusive
O=c1c2c3c(sc2ncn1/N=C/c1ccccc1)CCCC3	ALDH1A1 inh 11µM
CCCCOP(=O)(c1ccc(N(C)C)cc1)C(O)c1cccnc1 (centres undefined)	none

Screening data from PubChem BioAssay.
